Potency, outcome and activity change, negative = cytotoxic data for 25 compounds are collected here from PubChem BioAssay (NCATS).

Records with an inconclusive call do not appear. A number with no mark means an inactive call. Active and inactive are the calls of the source. Calls follow the shape of the dose curve; as a rule, active = well fitted curve in the direction sought with a large enough effect; inconclusive = small, poorly fitted or top-dose-only effect, or another doubt; inactive = no such curve, though single readings can be large; an effect the other way counts as inactive or inconclusive.

A short description of test [1]: qHTS of pediatric cancer cell lines to identify multiple opportunities for drug repurposing: Primary screen for Rh18 cells (AID 1347102). Also: % is scaled to controls: 0 for no effect and ±100 for the full control effect; nearly all actives have a fitted effect of over 65% in size. In a few lines: (§1)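 Cells (500-1,000/well) rested 5 h, then received compounds for 48 h; metabolically active cells were measured by CellTiter-Glo luminescence. Final concentrations spanned up to 46 µM (MIPE, 11-point) or 0.59 nM-46 µM (NPC, 8-point) in primary screens, 11-point in follow-ups.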
Background: qHTS replaces the single test concentration by a dilution series.

A short description of test [2]: qHTS of pediatric cancer cell lines to identify multiple opportunities for drug repurposing: Primary screen for OHS-50 cells (AID 1347103). Also: nearly all actives have a fitted effect of over 40% in size. Also: potency is read from the fitted curve at half-maximal effect.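 As to activity change, negative = cytotoxic: plate controls were DMSO neutral control for no effect and bortezomib positive control for full effect.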 The essentials: as §1
The nature of test [3]: qHTS of pediatric cancer cell lines to identify multiple opportunities for drug repurposing: Primary screen for RD cells (AID 1347104).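 Also: plate controls were DMSO for no effect and bortezomib for full effect; nearly all actives have a fitted effect of over 55% in size.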 In a few lines:
(§2)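 Primary screen of approved and investigational compounds on cells in growth media at 37 degrees C, 5% CO2. MIPE set at 11-point and NPC set at 8-point dilutions; viability scored by ATP-based luminescence at 48 hours.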

Test [4] in a line: qHTS of pediatric cancer cell lines to identify multiple opportunities for drug repurposing: Primary screen for MG 63 (6-TG R) cells (AID 1347105). Also: nearly all actives have a fitted effect of over 50% in size. Also: potency is read from the fitted curve at half-maximal effect. As to activity change, negative = cytotoxic: % is scaled to controls: 0 for no effect and ±100 for the full control effect. In a few lines:
as §2

Test [5] can be described thus: qHTS of pediatric cancer cell lines to identify multiple opportunities for drug repurposing: Primary screen for control Hh wild type fibroblast cells (AID 1347106).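 Also: series mostly up to about 46 µM; % is scaled to controls: 0 for no effect and ±100 for the full control effect; a drop in luminescence marks cytotoxicity and a rise apparent proliferation; nearly all actives have a fitted effect of over 55% in size.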 The essentials:
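Cells (500-1,000/well) in growth media were settled 5 h at 37 degrees C, then given compounds for 48 h. Viability was read as CellTiter-Glo luminescence. Primary runs used MIPE at 11 points (0.78 nM-46 µM) and NPC at 8 points (0.59 nM-46 µM); follow-ups used 11 points.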

A short description of test [6]: qHTS of pediatric cancer cell lines to identify multiple opportunities for drug repurposing: Primary screen for Rh30 cells (AID 1347107). Also: series mostly up to about 46 µM; % is scaled to controls: 0 for no effect and ±100 for the full control effect; nearly all actives have a fitted effect of over 75% in size. In a few lines: as §1
Test [7] can be described thus: qHTS of pediatric cancer cell lines to identify multiple opportunities for drug repurposing: Primary screen for Rh41 cells (AID 1347108).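 Also: series mostly up to about 46 µM; luminescence drop marks cytotoxic hits; nearly all actives have a fitted effect of over 70% in size.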 The essentials: as §2

On to `CC(C)(C)NCC(O)COc1ccc(NC(=O)NC2CCCCC2)cc1` (stereo not given), for which the Potency entry in test [1], in test [2], in test [3], in test [4] and in test [7] was “inactive” throughout. In addition, the outcome in test [5] and in test [6] was inactive.

Regarding `CC/C=C(\C(=O)N[C@@H]1C(=O)N2C(C(=O)OCOC(=O)C(C)(C)C)=C(COC(N)=O)CS[C@H]12)c1csc(N)n1`, the Potency entry in test [1], in test [2], in test [3], in test [4] and in test [7] was “inactive” each time. Also, the outcome in test [5] and in test [6] was inactive.

On to `CCN(CC)CCNC(C(=O)OCCC(C)C)c1ccccc1` (stereo not given), for which the Potency entry in test [1], in test [2], in test [3], in test [4] and in test [7] was “inactive” each time. Besides, the outcome in test [5] and in test [6] was inactive.

Turning to `CS(=O)(=O)c1ccc([C@@H](O)[C@@H](CF)NC(=O)C(Cl)Cl)cc1`, the Potency result in test [1], in test [2], in test [3], in test [4] and in test [7] was “inactive” in each case. In addition, the call in test [5] and in test [6] was inactive.

`C[C@]12C[C@H](O)[C@H]3[C@@H](CCC4=CC(=O)CC[C@@]43C)[C@@H]1CC[C@@H]2C(=O)CO`: the Potency entry in test [1], in test [2], in test [3], in test [4] and in test [7] was “inactive” throughout. Moreover, the compound was called inactive in test [5] and in test [6].

With `CC[C@@]1(c2ccccc2)NC(=O)N(C)C1=O`, the Potency result in test [1], in test [2], in test [3], in test [4] and in test [7] was “inactive” each time. The compound was called inactive in test [5] and in test [6].

As to `CC1=C(CC(=O)O)c2cc(F)ccc2/C1=C\c1ccc(S(C)(=O)=O)cc1`, the Potency entry in test [1], in test [2], in test [3], in test [4] and in test [7] was “inactive” throughout. Also, the result in test [5] and in test [6] was inactive.

Consider `CC(=O)Oc1ccc(C2(c3ccc(OC(C)=O)cc3)C(=O)Nc3ccccc32)cc1`, for which the Potency result in test [1], in test [3] and in test [7] was “inactive” in each case. The Potency in test [2] is 1.1 µM (active); in test [4], 168 nM (active). The result in test [5] and in test [6] was inactive.

Take `O=C1c2c(O)cccc2Cc2cccc(O)c21`: the Potency entry in test [1], in test [2], in test [3], in test [4] and in test [7] was “inactive” in each case. Also, the result in test [5] and in test [6] was inactive.

For `CCCCCCCCCCCCCCCCCCOCC(O)CO` (stereo not given), the Potency result in test [1], in test [2], in test [3], in test [4] and in test [7] was “inactive” each time. For the same compound, the outcome in test [5] and in test [6] was inactive.

Take `O=c1[nH]cnc2c1ncn2[C@@H]1O[C@H](CO)[C@@H](O)[C@H]1O`: the Potency result in test [1], in test [2], in test [3], in test [4] and in test [7] was “inactive” each time. In addition, the result in test [5] and in test [6] was inactive.

Consider `CC12CCC(CC1)C(C)(C)O2`, for which the Potency entry in test [1], in test [2], in test [3], in test [4] and in test [7] was “inactive” each time. For the same compound, the outcome in test [5] and in test [6] was inactive.

Consider `OCC(O)CN1CCN(c2ccccc2)CC1` (stereo not given), for which the Potency entry in test [1], in test [2], in test [3], in test [4] and in test [7] was “inactive” in each case. Besides, the result in test [5] and in test [6] was inactive.

As to `CCCc1c(OCCCCc2nn[nH]n2)ccc(C(C)=O)c1O`, the Potency result in test [1], in test [2], in test [3], in test [4] and in test [7] was “inactive” each time. Moreover, the compound was classed as inactive in test [5] and in test [6].

Regarding `N[C@@H](CSCCCO)C(=O)O`, the Potency result in test [1], in test [2], in test [3], in test [4] and in test [7] was “inactive” in each case. For the same compound, the outcome in test [5] and in test [6] was inactive.

For the compound `CC(C)(O)c1ccccc1CC[C@@H](SCC1(CC(=O)O)CC1)c1cccc(/C=C/c2ccc3ccc(Cl)cc3n2)c1`, the Potency entry in test [1], in test [2], in test [3], in test [4] and in test [7] was “inactive” throughout. Moreover, the outcome in test [5] and in test [6] was inactive.

In the case of `CC1(C)[C@@H]2CC[C@@]1(C)C(=O)C2`, the Potency result in test [1], in test [2], in test [3], in test [4] and in test [7] was “inactive” throughout. Besides, the compound was called inactive in test [5] and in test [6].

Turning to `Cc1ncc([N+](=O)[O-])n1CC(O)CCl` (stereo not given), the Potency entry in test [1], in test [2], in test [3], in test [4] and in test [7] was “inactive” in each case. The compound was called inactive in test [5] and in test [6].

With `CCCCN(CCCC)CCCOC(=O)c1ccc(N)cc1`, the Potency entry in test [1], in test [2], in test [3], in test [4] and in test [7] was “inactive” each time. Also, the compound was called inactive in test [5] and in test [6].

With `C[C@@H]1CC[C@@]2(OC1)O[C@H]1C[C@H]3[C@@H]4CC[C@H]5C[C@@H](O)CC[C@]5(C)[C@H]4CC(=O)[C@]3(C)[C@H]1[C@@H]2C`, the activity change, negative = cytotoxic is 11.3% [at 4.84 µM] in test [1]; 9.93% [at 6.18 µM] in test [2]; 12.6% [at 4.84 µM] in test [3]; -5.19% [at 4.84 µM] in test [4]; 6.44% [at 4.84 µM] in test [5]; 18.9% [at 4.84 µM] in test [6]. Further, the activity change, negative = cytotoxic in test [7] was 21.2% [at 4.84 µM].

With `COc1ccc(Cl)cc1C(=O)NCCc1ccc(S(=O)(=O)NC(=O)NC2CCCCC2)cc1`, the Potency result in test [1], in test [2], in test [3], in test [4] and in test [7] was “inactive” each time. The outcome in test [5] and in test [6] was inactive.

For `Oc1cn2c(n1)Nc1ccc(Cl)c(Cl)c1C2`, the Potency result in test [1], in test [2], in test [3], in test [4] and in test [7] was “inactive” throughout. The call in test [5] and in test [6] was inactive.

`C[C@H](N)[C@H](O)c1cccc(O)c1`: the Potency entry in test [1], in test [2], in test [3], in test [4] and in test [7] was “inactive” in each case. In addition, the compound was classed as inactive in test [5] and in test [6].

For `O=C(O)c1ccccc1O`, the Potency entry in test [1], in test [2], in test [3], in test [4] and in test [7] was “inactive” each time. For the same compound, the compound was classed as inactive in test [5] and in test [6].

For the compound `CN1CCC[C@@H]1Cc1c[nH]c2ccc(CCS(=O)(=O)c3ccccc3)cc12`, the Potency entry in test [1], in test [2], in test [3], in test [4] and in test [7] was “inactive” each time. Moreover, the result in test [5] and in test [6] was inactive.
